These compounds were tested on WHIM30 (cells of a triple-negative basal-like breast cancer xenograft) (assay: cell viability of combination (% of vehicle); higher = less cytotoxic). Conditions: 1 µM; 72 h; partner dose: 10 nM.
Protocol: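 PDX cells were treated for 72 h with each drug at 1 µM plus carfilzomib (10 nM; 100 nM for WHIM2). Luciferase viability is expressed as percent of vehicle.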

Structure (SMILES)	cell viability of combination
Cl.Clc1ccccc1CN1CCc2sccc2C1 [Ticlopidine HCl] + CC(C)C[C@H](NC(=O)[C@H](CCc1ccccc1)NC(=O)CN1CCOCC1)C(=O)N[C@@H](Cc1ccccc1)C(=O)N[C@@H](CC(C)C)C(=O)[C@@]1(C)CO1 [Carfilzomib]	16
CN(C(=O)CN(CCO)CC(=O)N(C)C(C)(C)Cc1ccccc1)C(C)(C)Cc1ccccc1 [Oxethazaine] + CC(C)C[C@H](NC(=O)[C@H](CCc1ccccc1)NC(=O)CN1CCOCC1)C(=O)N[C@@H](Cc1ccccc1)C(=O)N[C@@H](CC(C)C)C(=O)[C@@]1(C)CO1 [Carfilzomib]	20.8
CO[C@H]1C[C@@H]2CC[C@@H](C)[C@@](O)(O2)C(=O)C(=O)N2CCCC[C@H]2C(=O)O[C@H]([C@H](C)C[C@@H]2CC[C@@H](O)[C@H](OC)C2)CC(=O)[C@H](C)/C=C(\C)[C@@H](O)[C@@H](OC)C(=O)[C@H](C)C[C@H](C)/C=C/C=C/C=C/1C [Rapamycin (Sirolimus)] + CC(C)C[C@H](NC(=O)[C@H](CCc1ccccc1)NC(=O)CN1CCOCC1)C(=O)N[C@@H](Cc1ccccc1)C(=O)N[C@@H](CC(C)C)C(=O)[C@@]1(C)CO1 [Carfilzomib]	25.8
Cc1ccc(-n2[nH]c(C)c(NN=C3C=CC=C(c4cccc(C(=O)O)c4)C3=O)c2=O)cc1C [Eltrombopag] + CC(C)C[C@H](NC(=O)[C@H](CCc1ccccc1)NC(=O)CN1CCOCC1)C(=O)N[C@@H](Cc1ccccc1)C(=O)N[C@@H](CC(C)C)C(=O)[C@@]1(C)CO1 [Carfilzomib]	19.8
CC(C)(C)c1ccc(C(O)CCCN2CCC(C(O)(c3ccccc3)c3ccccc3)CC2)cc1 (stereo not given) [Terfenadine] + CC(C)C[C@H](NC(=O)[C@H](CCc1ccccc1)NC(=O)CN1CCOCC1)C(=O)N[C@@H](Cc1ccccc1)C(=O)N[C@@H](CC(C)C)C(=O)[C@@]1(C)CO1 [Carfilzomib]	15.5
COC(=O)C12CCC(C)(C)CC1C1C(=O)C=C3C4(C)C=C(C#N)C(=O)C(C)(C)C4CCC3(C)C1(C)CC2 (stereo not given) [Bardoxolone methyl] + CC(C)C[C@H](NC(=O)[C@H](CCc1ccccc1)NC(=O)CN1CCOCC1)C(=O)N[C@@H](Cc1ccccc1)C(=O)N[C@@H](CC(C)C)C(=O)[C@@]1(C)CO1 [Carfilzomib]	14.3
COc1ncc(-c2ccc3nccc(-c4ccnnc4)c3c2)cc1NS(=O)(=O)c1ccc(F)cc1F + CC(C)C[C@H](NC(=O)[C@H](CCc1ccccc1)NC(=O)CN1CCOCC1)C(=O)N[C@@H](Cc1ccccc1)C(=O)N[C@@H](CC(C)C)C(=O)[C@@]1(C)CO1 [Carfilzomib]	8.27
CCCCCCCCc1ccc(CCC(N)(CO)CO)cc1.Cl [Fingolimod (FTY720)] + CC(C)C[C@H](NC(=O)[C@H](CCc1ccccc1)NC(=O)CN1CCOCC1)C(=O)N[C@@H](Cc1ccccc1)C(=O)N[C@@H](CC(C)C)C(=O)[C@@]1(C)CO1 [Carfilzomib]	16.7
CN1CCC(COc2cnc(-c3cccc(Cn4nc(-c5cccc(C#N)c5)ccc4=O)c3)nc2)CC1 + CC(C)C[C@H](NC(=O)[C@H](CCc1ccccc1)NC(=O)CN1CCOCC1)C(=O)N[C@@H](Cc1ccccc1)C(=O)N[C@@H](CC(C)C)C(=O)[C@@]1(C)CO1 [Carfilzomib]	26.9
COc1ccc(C[C@H](N)C(=O)N[C@@H]2[C@H](O)[C@H](n3cnc4c(N(C)C)ncnc43)O[C@@H]2CO)cc1.Cl.Cl [Puromycin dihydrochloride] + CC(C)C[C@H](NC(=O)[C@H](CCc1ccccc1)NC(=O)CN1CCOCC1)C(=O)N[C@@H](Cc1ccccc1)C(=O)N[C@@H](CC(C)C)C(=O)[C@@]1(C)CO1 [Carfilzomib]	5.17
CN(C)CC=CC(=O)Nc1cc2c(Nc3ccc(F)c(Cl)c3)ncnc2cc1OC1CCOC1.O=C(O)C=CC(=O)O.O=C(O)C=CC(=O)O (stereo not given) [Afatinib dimaleate] + CC(C)C[C@H](NC(=O)[C@H](CCc1ccccc1)NC(=O)CN1CCOCC1)C(=O)N[C@@H](Cc1ccccc1)C(=O)N[C@@H](CC(C)C)C(=O)[C@@]1(C)CO1 [Carfilzomib]	12.9
COc1ccc2c(O[C@H]3CC4C(=O)N(C)CCCC/C=C\[C@H]5C[C@@]5(C(=O)NS(=O)(=O)C5CC5)NC(=O)[C@@H]4C3)cc(-c3nc(C(C)C)cs3)nc2c1C (stereo not given in full) [Simeprevir] + CC(C)C[C@H](NC(=O)[C@H](CCc1ccccc1)NC(=O)CN1CCOCC1)C(=O)N[C@@H](Cc1ccccc1)C(=O)N[C@@H](CC(C)C)C(=O)[C@@]1(C)CO1 [Carfilzomib]	22.1
COC(=O)NC(C(=O)N1CCCC1c1ncc(-c2ccc(-c3ccc(-c4cnc(C5CCCN5C(=O)C(NC(=O)OC)C(C)C)[nH]4)cc3)cc2)[nH]1)C(C)C (stereo not given) + CC(C)C[C@H](NC(=O)[C@H](CCc1ccccc1)NC(=O)CN1CCOCC1)C(=O)N[C@@H](Cc1ccccc1)C(=O)N[C@@H](CC(C)C)C(=O)[C@@]1(C)CO1 [Carfilzomib]	25.3
CCCCc1oc2ccccc2c1C(=O)c1cc(I)c(OCCN(CC)CC)c(I)c1.Cl [Amiodarone HCl] + CC(C)C[C@H](NC(=O)[C@H](CCc1ccccc1)NC(=O)CN1CCOCC1)C(=O)N[C@@H](Cc1ccccc1)C(=O)N[C@@H](CC(C)C)C(=O)[C@@]1(C)CO1 [Carfilzomib]	20.3
COc1cc(C(=O)O)ccc1NC(=O)C1NC(CC(C)(C)C)C(C#N)(c2ccc(Cl)cc2F)C1c1cccc(Cl)c1F (stereo not given) + CC(C)C[C@H](NC(=O)[C@H](CCc1ccccc1)NC(=O)CN1CCOCC1)C(=O)N[C@@H](Cc1ccccc1)C(=O)N[C@@H](CC(C)C)C(=O)[C@@]1(C)CO1 [Carfilzomib]	23.5
CCOc1cc2ncc(C#N)c(Nc3ccc(OCc4ccccn4)c(Cl)c3)c2cc1NC(=O)C=CCN(C)C [Neratinib (HKI-272)] + CC(C)C[C@H](NC(=O)[C@H](CCc1ccccc1)NC(=O)CN1CCOCC1)C(=O)N[C@@H](Cc1ccccc1)C(=O)N[C@@H](CC(C)C)C(=O)[C@@]1(C)CO1 [Carfilzomib]	17.5
O=C(O)CO.[NH2-].[NH2-].[Pt+2] [Nedaplatin] + CC(C)C[C@H](NC(=O)[C@H](CCc1ccccc1)NC(=O)CN1CCOCC1)C(=O)N[C@@H](Cc1ccccc1)C(=O)N[C@@H](CC(C)C)C(=O)[C@@]1(C)CO1 [Carfilzomib]	16.4
COc1cc2c(Oc3ccc4[nH]c(C)cc4c3F)ncnc2cc1OCCCN1CCCC1 [Cediranib (AZD217)] + CC(C)C[C@H](NC(=O)[C@H](CCc1ccccc1)NC(=O)CN1CCOCC1)C(=O)N[C@@H](Cc1ccccc1)C(=O)N[C@@H](CC(C)C)C(=O)[C@@]1(C)CO1 [Carfilzomib]	11.6
CN1CCN(c2ccc(C(=O)/N=c3\[nH][nH]c4ccc(Cc5cc(F)cc(F)c5)cc34)c(NC3CCOCC3)c2)CC1 [Entrectinib] + CC(C)C[C@H](NC(=O)[C@H](CCc1ccccc1)NC(=O)CN1CCOCC1)C(=O)N[C@@H](Cc1ccccc1)C(=O)N[C@@H](CC(C)C)C(=O)[C@@]1(C)CO1 [Carfilzomib]	10.1
CC[C@@]1(O)C(=O)OCc2c1cc1n(c2=O)Cc2cc3c(CN(C)C)c(O)ccc3nc2-1 [Topotecan] + CC(C)C[C@H](NC(=O)[C@H](CCc1ccccc1)NC(=O)CN1CCOCC1)C(=O)N[C@@H](Cc1ccccc1)C(=O)N[C@@H](CC(C)C)C(=O)[C@@]1(C)CO1 [Carfilzomib]	7.16

— the supplement of paper PMC6992640
